# Among all 300,000 compounds or so, about 3,200 (1.1%) were called active. Cut-off read from the data, not from the text of the source: active = inhibition above about 75%; inconclusive = no clear call, values can overlap the other calls; inactive = below that; tested in HMLE shEcad cells. Shown is part of a subset that was picked to be rich in actives.
# Experiment: growth suppression of cancer stem-like cells – cell-based, luminescence, primary screen (AID 2717)
# Conditions: cancer stem cell-like cells viability, at 7.5 µM, hits give high values
row,Structure (SMILES),inhibition
1,Cc1noc(C)c1NC(=O)Nc1ccc2c(c1)C(=O)N([C@H](C)CO)C[C@H](C)[C@@H](CN(C)S(=O)(=O)c1cn(C)cn1)O2,-15.6% (inactive)
2,Cc1ccnc(SCC(=O)Nc2cccc(S(=O)(=O)N3CCOCC3)c2)n1,-13% (inactive)
3,COc1ccccc1NC(=O)/C=C/C(=O)O,0.627% (inactive)
4,C=CCC[C@H](Cc1ccc(F)cc1)C(=O)OC[C@@H](Cc1c[nH]c2ccccc12)NC(=O)[C@H](CC=C)CC(=O)N[C@H](CO)Cc1ccccc1,24.2% (inactive)
5,CC(=O)C1C(c2ccc(Cl)cc2)NC(=O)NC1(O)C(F)(F)F (stereo not drawn),-6.38% (inactive)
6,Cc1noc(C)c1S(=O)(=O)N(C)C[C@H]1Oc2ccc(NC(=O)C3CCCCC3)cc2C(=O)N([C@H](C)CO)C[C@@H]1C,-25.9% (inactive)
7,CC(C)c1ccc(NC(=S)NNc2ccc(Cl)c(C(=O)O)c2)cc1,-18.1% (inactive)
8,Nc1nonc1-n1nnc(C(=O)N/N=C/c2cc(Br)ccc2O)c1CSC1=NCCS1,108% (active)
9,COc1ccc(/C=C/c2nnc(NC(=O)C(C)C)s2)cc1,-1.02% (inactive)
10,CCC1(C)NC(=O)N(CC(=O)N2CCN(c3cccc(Cl)c3)CC2)C1=O (stereo not drawn),3.29% (inactive)
11,COc1ccc(/C=C(\C#N)c2c[nH]c3ccccc23)cc1,102% (active)
12,CCOCc1c(C(=O)N2CCN(Cc3ccc(Br)s3)CC2)oc2ccccc12,-4.05% (inactive)
13,Cc1cc(NC(=O)COC(=O)/C=C/c2ccc(C)o2)no1,-11.7% (inactive)
14,COc1ccc2c(CC(=O)NNC(=O)c3ccccc3F)coc2c1,-7.08% (inactive)
15,CCc1c(C)sc(NC(=O)c2ccc(Br)o2)c1C(=O)OC,28.8% (inactive)
16,CCOC(=O)C1=C(NC(=S)NC(=O)c2ccccc2)c2ccccc2CC1(C)C,3.23% (inactive)
17,FC(F)(F)c1cccc(NC(=S)Nc2cccc(Cl)c2)c1,52.9% (inactive)
18,Cc1cccc(-n2ncc3c(=O)[nH]c(SCC(=O)Nc4cc(C)on4)nc32)c1,-7.48% (inactive)
19,CCn1c(=N)n(CC(=O)c2cccc(OC)c2)c2ccccc21,-13.1% (inactive)
20,COc1ccc2sc(-c3ccc(N(C)C)cc3)c(-c3ccc4cc[nH]c4c3)c2c1,83.3% (active)

row,Structure (SMILES),inhibition
1,COc1cccc(CNc2nc3nc4c(c(=O)n3[nH]2)CCC4)c1,-11.3% (inactive)
2,O=C(Oc1ccc(Br)cc1)c1cccnc1,4.5% (inactive)
3,c1cncc(-c2nnc3n2C2(CCCCC2)Cc2ccccc2-3)c1,2.64% (inactive)
4,C[C@H](CO)N1C[C@H](C)[C@@H](CN(C)C(=O)Nc2ccc3c(c2)OCO3)Oc2c(cccc2N(C)C)C1=O,-12.1% (inactive)
5,CC(=O)C(CC(=O)N1CCCC1)C(=O)Nc1ccc(Cl)cc1 (stereo not drawn),-5.74% (inactive)
6,COc1cccc(-c2ccc3c(c2)S(=O)(=O)c2cccc(C(=O)O)c2C3=O)c1OC,7.27% (inactive)
7,CC(C)CC(=O)N1CCN(Cc2cccc(Cl)c2)CC1,-2.32% (inactive)
8,Cc1cccc(NC(=O)c2nc(S(=O)(=O)Cc3ccccc3)ncc2Cl)c1,109% (active)
9,COc1ccc(-c2c(-c3cc(OC)cc(OC)c3)n(C)c3ccc(-c4ccn[nH]4)cc23)cc1,109% (active)
10,CC(C)c1ccccc1OCC(O)CN(CC(O)COc1cccc2ccccc12)C(C)C (stereo not drawn),102% (active)
11,CCCCN(CCCC)CCC(O)c1cc2c(Cl)cc(Cl)cc2c2cc(C(F)(F)F)ccc12 (stereo not drawn),95.2% (active)
12,Cc1cccc(NC(=O)CN2CCN(C(=O)C3CCN(C(=O)/C=C/c4ccccc4)CC3)CC2)c1C,-8.71% (inactive)
13,COc1ccccc1-c1nnc(-c2ccc(F)cc2)o1,4.47% (inactive)
14,O=Cc1cn(Cc2ccccc2)nc1-c1cccnc1,-1.18% (inactive)
15,CCOC(=O)c1c(NC(=O)c2ccc(S(=O)(=O)N(C)CC3CCCO3)cc2)sc2c1CC(C)(C)NC2(C)C (stereo not drawn),62.9% (inactive)
16,COc1ccccc1CNC(=O)c1ccc(Cl)c(S(=O)(=O)N2CCCC2)c1,-0.0556% (inactive)
17,O=C(COC(=O)c1n[nH]c2ccccc12)Nc1ccccc1Br,-14% (inactive)
18,CCN1CCN(CCNC(=O)c2ccc3c(c2)NC(=O)/C(=C\c2ccc(OC)c(OC)c2)S3)CC1,12.1% (inactive)
19,COCCn1c(C)cc(C(=O)CN2c3cccc4cccc(c34)S2(=O)=O)c1C,12.1% (inactive)
20,COc1ccc(S(=O)(=O)N2CCN(c3cnccn3)CC2)cc1,7% (inactive)

row,Structure (SMILES),inhibition
1,COc1ccc2sc(-c3ccc(S(C)(=O)=O)cc3)c(C#Cc3cncn3C)c2c1,45.5% (inactive)
2,COc1cccc(/C(C)=N/Nc2ncc(Cl)cc2Cl)c1,24.2% (inactive)
3,CCOc1ccc(NC(=O)CN(C)C(=O)Cc2sc(C)nc2-c2ccc(F)cc2)cc1OCC,-4.92% (inactive)
4,O=c1c(-c2ccccc2)coc2cc(O)ccc12,0.886% (inactive)
5,C/C(N)=C(/C#N)C(=O)COC(=O)c1cc(-c2ccc(C)cc2)nc2ccccc12,101% (active)
6,COCCCNC(=O)CSc1nc2ccc(N3CCOCC3)cc2c(=O)n1CCc1ccccc1,20.5% (inactive)
7,c1ccc(-c2cc(N3CCCCC3)c3ccccc3n2)cc1,38.6% (inactive)
8,COC(=O)c1sc(-c2ccc(C(C)(C)C)cc2)cc1NC(=O)/C=C/C(=O)O,119% (active)
9,COc1ccc(N(CCC(=O)NCCc2ccccc2)S(=O)(=O)c2ccc(C)cc2C)cc1,0.378% (inactive)
10,COCCCNC(=O)CC1C[C@H](C(=O)N2CCCCC2)[C@@]2(CCc3ccccc3)c3[nH]c4ccccc4c3CCN2C1=O (stereo partly drawn),-19.5% (inactive)
11,COc1cc([N+](=O)[O-])ccc1NC(=O)COC(=O)CCOc1ccc(C)cc1,18.1% (inactive)
12,NCCN1CCN2C(=O)CN(C(=O)c3ccccc3)CC12 (stereo not drawn),-9.2% (inactive)
13,O=C(CN1C(=O)c2ccc([N+](=O)[O-])cc2C1=O)Nc1nnc(C2CC2)s1,-20.4% (inactive)
14,CN(CC(=O)Nc1ccc(C(N)=O)cc1)S(=O)(=O)c1ccc2c(c1)OCCO2,-1.86% (inactive)
15,COc1ccc(C2CC(c3cccs3)=NN2c2ccccc2)cc1 (stereo not drawn),4.92% (inactive)
16,O=C(NNS(=O)(=O)c1c(F)cc(F)c(Cl)c1F)C12CC3CC(CC(C3)C1)C2,-12.7% (inactive)
17,Oc1ccccc1N1CCN(C(=S)NCc2ccccc2)CC1,12% (inactive)
18,COc1ccc(/C=C/C(=O)Nc2ccc(C)cc2)cc1S(=O)(=O)N1CCOCC1,-2.38% (inactive)

# — PubChem BioAssay AID2717 (Broad Institute, 2010)
